More than one record can exist for a structure, and the calls need not agree. The source made the active and inactive calls. Rule for the calls: active = hit-call score of the fitted dose curve at least 0.9, where 1 is the maximum; inactive = score below 0.9.
Columns and labels:
Settings in all cases: mRNA level, 48 h; actives raise or lower the signal
[1] = read-out: Cytochrome P450 3A4 (Homo sapiens) (UniProt P08684); experiment: LTEA_HepaRG_CYP3A4: Life Technologies and Expression Analysis (LTEA) Assay for CYP3A4 using HepaRG (AID 2283487)
Method in brief: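 In a human hepatic line (HepaRG), duplicate wells were treated 48 h with up to 100 uM chemical in half-log dilutions. Endpoint: CYP3A4 mRNA induction or loss relative to 0.5% DMSO vehicle, by qRT-PCR.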

[2] = read-out: DNA damage-inducible transcript 3 (DDIT3), DDIT3 (gene 1649); experiment: LTEA_HepaRG_DDIT3: Life Technologies and Expression Analysis (LTEA) Assay for DNA damage-inducible transcript 3 (DDIT3) using HepaRG (AID 2283488)
Method in brief: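 Changes in DDIT3 transcript, in either direction relative to 0.5% DMSO vehicle, were quantified by TaqMan qRT-PCR after 48 h chemical exposure of HepaRG cells at 8 concentrations, maximum 100 uM.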

[3] = read-out: Pro-epidermal growth factor (Homo sapiens) (UniProt P01133); experiment: LTEA_HepaRG_EGF: Life Technologies and Expression Analysis (LTEA) Assay for Epidermal growth factor (EGF) using HepaRG (AID 2283489)
Method in brief: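 Differentiated human HepaRG cells, plated 48 h then switched to serum-free induction medium, were exposed for 48 h to test chemicals (8-point half-log series, top 100 uM, 0.5% DMSO). EGF mRNA was quantified by qRT-PCR, normalized to ACTB, GAPDH, POLR2A.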

[4] = read-out: Early growth response protein 1 (EGR1) transcription factor, EGR1 (gene 1958); experiment: LTEA_HepaRG_EGR1: Life Technologies and Expression Analysis (LTEA) Assay for Early growth response protein 1 (EGR1) transcription factor using HepaRG (AID 2283490)
Method in brief: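 Differentiated HepaRG cells in serum-free induction medium exposed 48 hours, duplicate, to 8 half-log concentrations up to 100 uM in 0.5% DMSO. EGR1 mRNA measured by TaqMan qRT-PCR, normalized to ACTB, GAPDH, POLR2A; bidirectional fit versus DMSO.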

[5] = read-out: Ezrin (EZR), EZR (gene 7430); experiment: LTEA_HepaRG_EZR: Life Technologies and Expression Analysis (LTEA) Assay for Ezrin (EZR) using HepaRG (AID 2283491)
Method in brief: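 Gain or loss of EZR mRNA is scored relative to 0.5% DMSO in human HepaRG cultures treated 48 h with test chemicals in duplicate, eight half-log concentrations from 100 uM.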

[6] = read-out: Cytochrome P450 3A7 (Homo sapiens) (UniProt P24462); experiment: LTEA_HepaRG_CYP3A7: Life Technologies and Expression Analysis (LTEA) Assay for CYP3A7 using HepaRG (AID 2283492)
Method in brief: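 HepaRG cells plated 48 h, then dosed in serum-free induction medium for 48 h at 8 concentrations (top 100 uM, half-log steps, 0.5% DMSO). CYP3A7 mRNA by qRT-PCR, normalised to ACTB/GAPDH/POLR2A; bidirectional fit versus DMSO.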

CYP3A5 (gene 1577) = experiment: LTEA_HepaRG_CYP3A5: Life Technologies and Expression Analysis (LTEA) Assay for CYP3A5 using HepaRG (AID 2283493)
Method in brief: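 mRNA induction or loss of CYP3A5 assessed in HepaRG after 48 h dosing, 100 uM top concentration, duplicate wells; TaqMan qRT-PCR with ACTB, GAPDH, POLR2A normalization; 0.5% DMSO as negative control.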

[7] = read-out: Fatty Acid-Binding Protein 1 (FABP1), FABP1 (gene 2168); experiment: LTEA_HepaRG_FABP1: Life Technologies and Expression Analysis (LTEA) Assay for Fatty Acid-Binding Protein 1 (FABP1) using HepaRG (AID 2283494)
Method in brief: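 Differentiated human HepaRG cells exposed 48 h in serum-free induction medium to eight half-log concentrations up to 100 uM (0.5% DMSO), duplicate. FABP1 mRNA by qRT-PCR, normalised to ACTB, GAPDH, POLR2A; bidirectional fitting against DMSO.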

[8] = read-out: Cytochrome P450 4A22 (Homo sapiens) (UniProt Q5TCH4); experiment: LTEA_HepaRG_CYP4A22: Life Technologies and Expression Analysis (LTEA) Assay for Cytochrome P450 4A22 (CYP4A22) using HepaRG (AID 2283495)
Method in brief: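 qRT-PCR of CYP4A22 mRNA (Fluidigm TaqMan, normalized to three housekeeping genes) after 48 h chemical exposure of HepaRG cells; 8-point half-log series, top 100 uM, 0.5% DMSO vehicle. Bidirectional curve fitting vs DMSO baseline.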

[9] = read-out: Cytochrome P450 7A1 (Homo sapiens) (UniProt P22680); experiment: LTEA_HepaRG_CYP7A1: Life Technologies and Expression Analysis (LTEA) Assay for Cytochrome P450 7A1 (CYP7A1) using HepaRG (AID 2283496)
Method in brief: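 Gene expression endpoint in human HepaRG liver cells treated for 48 h with test chemicals (up to 100 uM, 0.5% DMSO). Values come from bidirectional concentration-response fitting versus DMSO.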

[10] = read-out: Glutathione S-Transferase (GSTA2), GSTA2 (gene 2939); experiment: LTEA_HepaRG_GSTA2: Life Technologies and Expression Analysis (LTEA) Assay for Glutathione S-Transferase (GSTA2) using HepaRG (AID 2283497)
Method in brief: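 Differentiated human HepaRG cells were exposed in duplicate for 48 h in serum-free induction medium, 8 points from 100 uM top in half-log steps, 0.5% DMSO. GSTA2 mRNA was measured by TaqMan qRT-PCR, normalized to ACTB, GAPDH and POLR2A; bidirectional fit versus DMSO.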

[11] = read-out: Glutamate-cysteine ligase catalytic (GCLC), GCLC (gene 2729); experiment: LTEA_HepaRG_GCLC: Life Technologies and Expression Analysis (LTEA) Assay for Glutamate-cysteine ligase catalytic (GCLC) using HepaRG (AID 2283498)
Method in brief: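 Differentiated HepaRG cells exposed 48 h in serum-free induction medium, eight-point half-log series topping at 100 uM in 0.5% DMSO, duplicates. GCLC mRNA by qRT-PCR normalized to ACTB, GAPDH and POLR2A, fitted bidirectionally versus DMSO.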

[12] = read-out: growth arrest and DNA damage 45 (GADD45G), GADD45G (gene 10912); experiment: LTEA_HepaRG_GADD45G: Life Technologies and Expression Analysis (LTEA) Assay for growth arrest and DNA damage 45 (GADD45G) using HepaRG (AID 2283499)
Method in brief: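 Differentiated human HepaRG cells in serum-free induction medium were exposed for 48 h to 8 half-log concentrations up to 100 uM in 0.5% DMSO, in duplicate. GADD45G mRNA was measured by TaqMan qRT-PCR, normalised to ACTB, GAPDH and POLR2A, and fitted bidirectionally against DMSO.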

[13] = read-out: Glutamate-cysteine ligase regulatory (GCLM), GCLM (gene 2730); experiment: LTEA_HepaRG_GCLM: Life Technologies and Expression Analysis (LTEA) Assay for Glutamate-cysteine ligase regulatory (GCLM) using HepaRG (AID 2283500)
Method in brief: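 Human liver HepaRG cultures receive test chemicals for 48 hours at up to 100 uM in 0.5% DMSO. GCLM expression is measured by qRT-PCR and analysed for increases or decreases against vehicle.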

[14] = read-out: Heat shock 70 kDa protein 1 (HSPA1A), gene 3303; experiment: LTEA_HepaRG_HSPA1A: Life Technologies and Expression Analysis (LTEA) Assay for Heat shock 70 kDa protein 1 (HSPA1A) using HepaRG (AID 2283502)
Method in brief: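 HSPA1A induction in human HepaRG liver cells is measured after 48 h of chemical treatment (100 uM maximum, 0.5% DMSO vehicle). Expression comes from qRT-PCR normalized to endogenous controls.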

[15] = read-out: 3-Hydroxy-3-Methylglutaryl-CoA Synthase 2 (HMGCS2), HMGCS2 (gene 3158); experiment: LTEA_HepaRG_HMGCS2: Life Technologies and Expression Analysis (LTEA) Assay for 3-Hydroxy-3-Methylglutaryl-CoA Synthase 2 (HMGCS2) using HepaRG (AID 2283504)
Method in brief: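 Differentiated human HepaRG cells were exposed in duplicate for 48 h in serum-free induction medium to eight concentrations (top 100 uM, half-log steps, 0.5% DMSO). HMGCS2 mRNA was quantified by TaqMan qRT-PCR, normalised to ACTB, GAPDH and POLR2A, then fitted bidirectionally against DMSO.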

HGF (gene 3082) = experiment: LTEA_HepaRG_HGF: Life Technologies and Expression Analysis (LTEA) Assay for Hepatocyte Growth Facto (HGF) using HepaRG (AID 2283505)
Method in brief: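 Differentiated human HepaRG cells in serum-free induction medium were exposed in duplicate for 48 h to eight concentrations (top 100 uM, half-log steps, 0.5% DMSO). HGF mRNA was quantified by qRT-PCR, normalized to ACTB, GAPDH and POLR2A.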

[16] = read-out: Insulin Like Growth Factor 1 (IGF1), IGF1 (gene 3479); experiment: LTEA_HepaRG_IGF1: Life Technologies and Expression Analysis (LTEA) Assay for Insulin Like Growth Factor 1 (IGF1) using HepaRG (AID 2283506)
Method in brief: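 Using human HepaRG liver cells, IGF1 transcript induction or suppression is measured 48 h after dosing across eight concentrations capped at 100 uM. Values derive from bidirectional concentration-response fitting with DMSO as baseline.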

[17] = read-out: Hypoxia-inducible factor 1-alpha (Homo sapiens) (UniProt Q16665); experiment: LTEA_HepaRG_HIF1A: Life Technologies and Expression Analysis (LTEA) Assay for Hypoxia-inducible factor 1 (HIF1A) Trancription factor using HepaRG (AID 2283503)
Method in brief: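 HepaRG, 48 h exposure, 8-pt half-log series from 100 uM, 0.5% DMSO vehicle, duplicates. Readout: HIF1A transcript by qRT-PCR (Fluidigm array), housekeeping-normalised. Bidirectional curve fit vs DMSO baseline.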

[18] = read-out: Glutathione S-transferase M3 (GSTM3), GSTM3 (gene 2947); experiment: LTEA_HepaRG_GSTM3: Life Technologies and Expression Analysis (LTEA) Assay for Glutathione S-transferase M3 (GSTM3) using HepaRG (AID 2283501)
Method in brief: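 Differentiated HepaRG cells in serum-free induction medium were exposed in duplicate for 48 h to 8 half-log concentrations up to 100 uM in 0.5% DMSO. GSTM3 mRNA was measured by TaqMan qRT-PCR, normalized to ACTB/GAPDH/POLR2A, and fitted bidirectionally versus DMSO.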

Measured: AC50

Cytochrome P450 3A4 (Homo sapiens), sequence (P08684 whole entry, looked up): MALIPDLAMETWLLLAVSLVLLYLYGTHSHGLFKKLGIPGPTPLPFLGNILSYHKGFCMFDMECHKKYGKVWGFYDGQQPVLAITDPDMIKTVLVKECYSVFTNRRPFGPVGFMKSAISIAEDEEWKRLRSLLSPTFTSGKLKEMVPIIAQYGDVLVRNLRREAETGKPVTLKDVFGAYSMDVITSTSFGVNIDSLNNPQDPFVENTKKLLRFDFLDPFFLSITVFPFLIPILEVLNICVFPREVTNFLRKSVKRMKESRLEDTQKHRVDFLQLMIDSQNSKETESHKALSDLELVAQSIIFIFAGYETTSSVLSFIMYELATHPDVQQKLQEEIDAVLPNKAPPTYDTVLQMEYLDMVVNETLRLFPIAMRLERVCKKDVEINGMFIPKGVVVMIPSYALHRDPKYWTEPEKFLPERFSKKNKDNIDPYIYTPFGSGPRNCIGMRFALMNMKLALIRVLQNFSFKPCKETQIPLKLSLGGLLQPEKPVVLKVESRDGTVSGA
Cytochrome P450 3A7 (Homo sapiens), sequence (P24462 whole entry, looked up): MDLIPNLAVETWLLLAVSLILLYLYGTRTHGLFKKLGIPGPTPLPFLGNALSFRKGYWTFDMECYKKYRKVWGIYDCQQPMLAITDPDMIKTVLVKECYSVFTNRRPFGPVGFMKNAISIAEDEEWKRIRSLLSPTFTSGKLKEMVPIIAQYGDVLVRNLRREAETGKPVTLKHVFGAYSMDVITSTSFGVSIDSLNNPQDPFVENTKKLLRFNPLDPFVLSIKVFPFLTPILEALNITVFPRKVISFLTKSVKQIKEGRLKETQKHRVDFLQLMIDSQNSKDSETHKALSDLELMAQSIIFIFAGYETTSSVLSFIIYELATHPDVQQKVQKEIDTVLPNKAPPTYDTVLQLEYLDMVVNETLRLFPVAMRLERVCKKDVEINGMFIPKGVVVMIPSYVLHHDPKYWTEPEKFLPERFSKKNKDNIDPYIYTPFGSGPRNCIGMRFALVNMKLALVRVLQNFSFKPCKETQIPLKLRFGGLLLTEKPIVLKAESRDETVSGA
Hypoxia-inducible factor 1-alpha (Homo sapiens), sequence (Q16665 whole entry, looked up): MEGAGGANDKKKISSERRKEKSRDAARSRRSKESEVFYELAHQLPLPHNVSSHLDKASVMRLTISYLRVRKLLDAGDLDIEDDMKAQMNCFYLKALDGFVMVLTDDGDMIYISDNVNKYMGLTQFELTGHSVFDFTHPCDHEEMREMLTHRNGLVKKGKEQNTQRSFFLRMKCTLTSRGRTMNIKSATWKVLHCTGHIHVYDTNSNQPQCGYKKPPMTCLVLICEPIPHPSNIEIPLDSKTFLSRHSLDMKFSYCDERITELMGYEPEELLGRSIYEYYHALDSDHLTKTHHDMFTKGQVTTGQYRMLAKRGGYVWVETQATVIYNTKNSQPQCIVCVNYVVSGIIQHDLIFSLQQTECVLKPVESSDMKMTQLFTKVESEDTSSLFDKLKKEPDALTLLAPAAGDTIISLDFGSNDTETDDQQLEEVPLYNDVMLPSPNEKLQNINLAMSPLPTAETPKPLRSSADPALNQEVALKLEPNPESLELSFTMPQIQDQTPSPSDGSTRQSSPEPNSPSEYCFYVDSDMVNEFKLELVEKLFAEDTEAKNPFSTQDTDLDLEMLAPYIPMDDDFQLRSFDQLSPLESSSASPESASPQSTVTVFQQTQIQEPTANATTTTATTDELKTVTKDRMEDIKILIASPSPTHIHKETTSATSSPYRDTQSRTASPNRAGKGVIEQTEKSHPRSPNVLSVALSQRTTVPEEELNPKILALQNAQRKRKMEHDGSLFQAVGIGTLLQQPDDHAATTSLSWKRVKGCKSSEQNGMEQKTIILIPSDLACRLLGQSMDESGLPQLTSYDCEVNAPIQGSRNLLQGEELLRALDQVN

CN(C)[C@@H]1C(=O)C(C(N)=O)=C(O)[C@@]2(O)C(=O)C3=C(O)c4c(O)cccc4[C@@](C)(O)[C@H]3[C@H](O)[C@@H]12
inactive: [1] | [2] | [3] | [4] | [5] | [6] | CYP3A5 (gene 1577) | [7] | [8] | [9] | [10] | [11] | [12] | [13] | [14] | [15] | HGF (gene 3082) | [16]
active: [8] 50 µM

Nc1c(Cl)cc([N+](=O)[O-])cc1Cl
active: [1] 11.5 µM | [2] 35.1 µM | [4] 31.8 µM | [5] 50 µM | [6] 84.2 µM | CYP3A5 (gene 1577) 27.5 µM | [7] 41.8 µM | [8] 74.2 µM | [9] 50 µM | [10] 64.7 µM | [11] 88 µM | [12] 50 µM | [14] 26.8 µM | [17] 86.6 µM | [15] 50 µM
inactive: [3] | [13] | HGF (gene 3082) | [16]

CC(=NC#N)N(C)Cc1ccc(Cl)nc1
active: [1] 50 µM | [6] 50 µM
not listed: [9]
inactive: all other assays above

CCCCN(CC)c1c([N+](=O)[O-])cc(C(F)(F)F)cc1[N+](=O)[O-]
active: [1] 23.2 µM
inactive: all other assays above

N#CSCSC#N
active: [1] 77.2 µM | [6] 59.5 µM | CYP3A5 (gene 1577) 50 µM | [7] 86.2 µM | [8] 90.6 µM | [9] 50 µM | [10] 76.2 µM | [13] 80.6 µM | [15] 82.1 µM
not listed: [3]
inactive: all other assays above

CSC1=N[C@@](C)(c2ccccc2)C(=O)N1Nc1ccccc1
inactive: [3] | CYP3A5 (gene 1577) | [11] | [14] | HGF (gene 3082)
active: [1] 67.6 µM | [2] 28 µM | [4] 31.9 µM | [5] 13.1 µM | [6] 25.6 µM | [7] 53.8 µM | [8] 30.6 µM | [9] 38 µM | [10] 33.9 µM | [12] 13.5 µM | [13] 25 µM | [17] 77.1 µM | [15] 35.3 µM | [16] 27.6 µM

CCCSP(=O)(OCC)Oc1ccc(Br)cc1Cl (configuration not stated)
not listed: [9]
inactive: all other assays above

CNC(=O)Oc1cccc2c1OC(C)(C)O2
not listed: [18]
inactive: all other assays above

CCOP(=S)(Oc1cnc(C(C)(C)C)nc1)OC(C)C (configuration not stated)
active: [1] 13.9 µM | [7] 2.01 µM | [9] 4.63 µM | [15] 14 µM | [16] 44.6 µM
not listed: [18]
inactive: all other assays above

C[N+]1(C)CCCCC1
not listed: [9] | [18]
inactive: all other assays above

CC(COc1ccc(Oc2ccccc2)cc1)Oc1ccccn1 (configuration not stated)
active: [1] 11.8 µM | [3] 31.5 µM | [9] 19.9 µM | [15] 12.6 µM | [16] 32.8 µM
inactive: all other assays above

CSc1nnc(C(C)(C)C)c(=O)n1N
not listed: [3]
inactive: all other assays above

CC(C)=CC1C(C(=O)OCN2C(=O)C3=C(CCCC3)C2=O)C1(C)C (configuration not stated)
not listed: [9] | [18]
inactive: all other assays above
